In PubChem BioAssay (NCI):
This is part of a sample that, as a whole, favours compounds with a hit. Of some 83,000 tested, about 20% had one in any assay.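 Note: values are percent growth. 100 is the growth of untreated cells, values between 100 and 0 indicate rising inhibition; between -100 and 0 indicates cell death.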 Values without a mark were called inactive. The source made the active and inactive calls. The calls were made as follows: active = growth percent below 10; inactive = the rest.

How the values were obtained:
Experiment in all cases: NCI-60 one-dose screen, 48 h (100 = growth as untreated, 0 = no growth, -100 = all killed)
Conditions in all cases: 10 µM
786-0 renal = test system: 786-0 renal
SN12C renal = test system: SN12C renal
TK-10 renal = test system: TK-10 renal
ACHN renal = test system: ACHN renal
CAKI-1 renal = test system: CAKI-1 renal
A498 renal = test system: A498 renal
RPMI-8226 leukemia = test system: RPMI-8226 leukemia
OVCAR-8 ovarian = test system: OVCAR-8 ovarian
OVCAR-5 ovarian = test system: OVCAR-5 ovarian
OVCAR-4 ovarian = test system: OVCAR-4 ovarian
SK-OV-3 ovarian = test system: SK-OV-3 ovarian
OVCAR-3 ovarian = test system: OVCAR-3 ovarian
NCI/ADR-RES ovarian = test system: NCI/ADR-RES ovarian
T-47D breast = test system: T-47D breast
BT-549 breast = test system: BT-549 breast
MDA-MB-435 melanoma = test system: MDA-MB-435 melanoma
MCF7 breast = test system: MCF7 breast
HCT-116 colon = test system: HCT-116 colon
HCC-2998 colon = test system: HCC-2998 colon
KM12 colon = test system: KM12 colon

Compound	growth (786-0 renal)	growth (SN12C renal)	growth (TK-10 renal)	growth (ACHN renal)	growth (CAKI-1 renal)	growth (A498 renal)	growth (RPMI-8226 leukemia)	growth (OVCAR-8 ovarian)	growth (OVCAR-5 ovarian)	growth (OVCAR-4 ovarian)	growth (SK-OV-3 ovarian)	growth (OVCAR-3 ovarian)	growth (NCI/ADR-RES ovarian)	growth (T-47D breast)	growth (BT-549 breast)	growth (MDA-MB-435 melanoma)	growth (MCF7 breast)	growth (HCT-116 colon)	growth (HCC-2998 colon)	growth (KM12 colon)
COc1cc(OC)c(S(=O)(=O)N(CCCl)CCCl)cc1C(=O)/C=C/c1ccc(C)cc1	14.2%	53.6%	106%	64.9%	65.3%	110%	59.9%	54.2%	91.7%	52.2%	74.5%	112%	63.2%	88%	93.8%	79.5%	63.6%	58%	93.6%	81.1%
COc1cc2cc(C(=O)N3C[C@@H](CCl)c4c3cc(OC(=O)N3CCN(C)[C@@H]5CSSC[C@H]53)c3ccccc43)[nH]c2c(OC)c1OC	-57.9% (active)	-62.1% (active)	-28.4% (active)	-31.2% (active)	-9.91% (active)	-37% (active)	-33.9% (active)	-30.2% (active)	-20.4% (active)	-54.7% (active)	-26.3% (active)	-9.08% (active)	-56.1% (active)	-11.8% (active)	-96.4% (active)	-65.9% (active)	-56.2% (active)	-23.6% (active)	-79.9% (active)	-9.39% (active)
CC[C@]12C=CCN3CC[C@@]4(c5ccc(OC)cc5N(C)[C@H]4[C@@](O)(C(=O)OC)[C@@H]1OC(=O)CCCC[P+](c1ccc(C)cc1)(c1ccc(C)cc1)c1ccc(C)cc1)[C@@H]32	-91% (active)	-88.5% (active)	-91.3% (active)	-99.3% (active)	-95.2% (active)	-90.9% (active)	-46% (active)	-86.6% (active)	-96% (active)	-68.9% (active)	-82.3% (active)	-77.1% (active)	71.8%	-64.5% (active)	-97% (active)	-86.8% (active)	-81.2% (active)	-93.5% (active)	-85.8% (active)	-73.6% (active)
CC12OOC(C)(OO1)C2CCC(=O)NCCCNc1ccnc2cc(Cl)ccc12 (stereo not given)	-12.2% (active)	91.9%	23.4%	-100% (active)	-93.3% (active)	114%	39%	94.9%	84.4%	-42.2% (active)	103%	-49.6% (active)	99.9%	40%	121%	93.8%	58.1%	3.56% (active)	106%	86.4%
COC(=O)CCn1c(-c2ccc(-n3cc(-c4ccc(O[C@H]5O[C@@H]6OC7(C)CC[C@H]8[C@H](C)CC[C@@H]([C@H]5C)[C@@]68OO7)cc4)nn3)cc2)nc2ccccc21	32.3%	16.3%	30.4%	8.18% (active)	13.7%	74.4%	20.3%	9.58% (active)	36.6%	34.2%	33.1%	20.4%	16.2%	14.9%	-7.77% (active)	24.5%	11.1%	11.6%	38.5%	18%
COP(=O)(CC(F)(F)C(F)(F)F)OC	-3% (active)	76.2%	-40.6% (active)	-97.6% (active)	10.3%	131%	12.3%	-75.6% (active)	68.9%	-13.4% (active)	118%	-3.42% (active)	61.8%	13.2%	37.3%	9.6% (active)	3.91% (active)	-60.6% (active)	91%	94.6%
O=C(/C=C/c1cccc(Br)c1)c1nc2ccccc2n1Cc1ccc(F)cc1	12.5%	47.3%	80.2%	40.7%	54.4%	116%	-24.7% (active)	28.2%	53.7%	54.8%	81.2%	22.1%	8.54% (active)	17.9%	12.5%	11.6%	8.41% (active)	-41.1% (active)	25%	41.4%
CC(C)N=C([Se])NC(=O)c1cccs1	2.02% (active)	-21.4% (active)	56%	47.2%	31.1%	36.6%	-4.48% (active)	-36.8% (active)	-22.6% (active)	83%	-17.3% (active)	66.3%	-27% (active)	79.4%	43.7%	37.4%	1.79% (active)	13.3%	27.6%	16.7%
